Assay [1] in a line: Viability qHTS for spleen associated tyrosine kinase inhibitor (SYKi) drug resistant MV4-11 cells (AID 1963824). Note: nearly all actives have a fitted effect of over 35% in size. The gist of the method:
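SYK inhibitor-resistant MV4-11 AML cells, 500 per well, added to predispensed compounds and incubated 72 hr at 37 C, 5% CO2. Viability measured by CellTiter-Glo luminescence after 10 min at room temperature.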
For orientation: Quantitative high-throughput screening tests each substance at several concentrations.

The nature of assay [2]: Quantitative highthroughput screen to assess conditional lethalithy of NOMO1 cells grown in RPMI1640 with untreated serum (RPMI+s) (AID 1963876).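 For Viability: 100% = DMSO wells and 0% = empty wells without cells.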 Note: nearly all actives have a fitted effect of over 35% in size. The gist of the method: (§1)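 Each medium arm—HPLM with 10% dialyzed FBS, or RPMI1640 with 5 mM glucose and 10% untreated or dialyzed FBS—was screened against an 11-point, 3-fold compound titration for 48 h at 37 °C, with CellTiter-Glo luminescence as endpoint.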

Assay [3] in a line: Quantitative highthroughput screen to assess conditional lethalithy of NOMO1 cells grown in RPMI1640 with dialyzed fetal bovine serum (RPMI+ds) (AID 1963877).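 For Viability: series mostly up to about 46 µM; 100% = DMSO control wells and 0% = empty wells.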 Note: nearly all actives have a fitted effect of over 30% in size. The gist of the method: as §1
Assay [4] is described as follows: Quantitative highthroughput screen to assess conditional lethalithy of NOMO1 cells grown in Human Plasma-Like Medium with dialyzed fetal bovine serum (HPLM+ds) (AID 1963878).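 For Viability: 100% = DMSO wells and 0% = empty wells on each plate.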 Note: nearly all actives have a fitted effect of over 35% in size. The gist of the method:
as §1

The nature of assay [5]: Quantitative highthroughput screen to assess conditional lethalithy of P12 Ichikawa cells grown in RPMI1640 with dialyzed fetal bovine serum (RPMI+ds) (AID 1963880).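 For Viability: 100% = DMSO wells and 0% = empty wells on each plate.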 Note: nearly all actives have a fitted effect of over 35% in size. Conditions: Potency: P12-Ichikawa viability. The gist of the method: as §1
The nature of assay [6]: Quantitative highthroughput screen to assess conditional lethalithy of P12 Ichikawa cells grown in RPMI1640 with untreated serum (RPMI+s) (AID 1963881).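 For Viability: series mostly up to about 46 µM; 100% = DMSO wells and 0% = empty wells without cells.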 Note: nearly all actives have a fitted effect of over 35% in size. The note with it: Potency: viability. The gist of the method: as §1
Assay [7] in a line: Quantitative highthroughput screen to assess conditional lethalithy of SEM cells grown in Human Plasma-Like Medium with dialyzed fetal bovine serum (HPLM+ds) (AID 1963882). For Viability: series mostly up to about 46 µM. Note: nearly all actives have a fitted effect of over 35% in size. The gist of the method: as §1
The nature of assay [8]: Quantitative highthroughput screen to assess conditional lethalithy of SEM cells grown in RPMI1640 with unreated serum (RPMI+s) (AID 1963883).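 For Viability: 100% = DMSO wells and 0% = empty wells without cells.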 Note: nearly all actives have a fitted effect of over 35% in size. The gist of the method:
as §1

Assay [9] can be described thus: Quantitative highthroughput screen to assess conditional lethalithy of SEM cells grown in RPMI1640 with dialyzed fetal bovine serum (RPMI+ds) (AID 1963884).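 For Viability: series mostly up to about 46 µM; 100% = DMSO control wells and 0% = empty wells without cells.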 Note: nearly all actives have a fitted effect of over 35% in size. The gist of the method: as §1
Assay [10] can be described thus: Cellular viability qHTS for adrenocortical cancer (ACC) cell line SW-13 (AID 1963989).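 For activity (max response): cells grown in serum-free medium with ITS supplement; % is set by controls: 0 for no effect and ±100 for the full control effect.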 Note: nearly all actives have a fitted effect of over 65% in size. The note with it: SW-13 ACC cells viability, CellTiter-Glo, 48 h; activity (max response): stronger effect = lower value. The gist of the method: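 48 h treatment, SW-13 in ITS/DMEM serum-free; doses up to 46 uM; readout CellTiter-Glo luminescence; curve fit four-parameter logistic.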
Assay [11] can be described thus: Cellular viability qHTS for adrenocortical cancer (ACC) cell line NCI-H295R (AID 1963990). Note: nearly all actives have a fitted effect of over 60% in size. The gist of the method:
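Compound titrations (up to 46 uM final) are applied to NCI-H295R cultures for 48 h at 37C. Viable cell number is estimated by CellTiter-Glo signal, normalised to DMSO and doxorubicin controls.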

Assay [12] in a line: Quantitative highthroughput screen to assess conditional lethalithy of P12 Ichikawa cells grown in Human Plasma-Like Medium with dialyzed fetal bovine serum (HPLM+ds) (AID 1963879). For Viability: series mostly up to about 46 µM. Note: nearly all actives have a fitted effect of over 35% in size. The note with it: Potency: viability. The gist of the method: as §1

Several values for one entry are separate records, joined by “and”; a condition that tells them apart may be missing. Identical values can stand only once. Records with an inconclusive call do not appear. More than one record can exist for a structure, and the calls need not agree. Activity calls are given as the source filed them. Calls come from the whole dose curve; as a rule, active = well fitted curve in the direction sought with a large enough effect; inconclusive = small, poorly fitted or top-dose-only effect, or another doubt; inactive = no such curve, though single readings can be large; an effect the other way counts as inactive or inconclusive.
Potency is the fitted concentration of half-maximal effect.

For `C=CC(=O)N1CCc2ccc(-n3c(=O)ccc4cnc5ccc(-c6cnn(C)c6)cc5c43)cc21`, the Potency was 0.091 µM (active) in assay [1]; 7.43 µM (active) in [2]; 4.69 µM (active) in assay [3]; 3.72 µM (active) in assay [4]; 7.43 µM (active) in [5]; 7.43 µM (active) in assay [6]. Moreover, the Potency in assay [7] was 3.32 µM (active); in assay [8], 3.32 µM (active); in assay [9], 3.32 µM (active); in assay [10] it was 3.58 µM (active); in assay [11] it was 0.506 µM (active).

For `CC(C)(Sc1ccc(CCN(CCCCC2CCCCC2)C(=O)NC2CCCCC2)cc1)C(=O)O`, the Potency in assay [1] is 18.6 µM (active). Moreover, the Potency result in assay [2], in [3], in assay [4], in assay [12], in assay [6] and in [7] was “inactive” throughout. Besides, the Potency entry in assay [8], in [9] and in [11] was “inactive” in each case. The activity (max response) in assay [10] was 4.08% (inactive).

As to `CCCCCCCCCCCCCCCC(=O)O[C@H]1[C@@H](O)[C@@H](O)[C@@H]([C@H](NC(=O)[C@@H]2C[C@@H](CCC)CN2C)[C@H](C)Cl)O[C@@H]1SC`, the Potency in assay [1] is 23.5 µM (active); in assay [2] it was 11.8 µM (active). Also, the Potency entry in assay [12], in [5], in assay [6], in assay [7], in assay [8] and in [9] was “inactive” throughout. Moreover, the activity (max response) in [10] was 13.6% (inactive).

For the compound `NC(=O)c1ccc(N(C(N)=O)c2c(F)cccc2F)nc1-c1ccc(F)cc1F`, the Potency in assay [1] was 10.3 µM (active) and inactive. The Potency entry in [2], in [4], in assay [6], in assay [8] and in assay [11] was “inactive” throughout. In assay [10], the activity (max response) is -4.37% (inactive).

With `COc1cccc2nc(-c3cccs3)nc(NN3C(=O)C=C(C)C3=O)c12`, the Potency is 0.148 µM (active) in [1]; 1.48 µM (active) in [2]; 0.469 µM (active) in [4]; 2.96 µM (active) in assay [5]; 2.64 µM (active) in assay [6]; 0.418 µM (active) in assay [7]. The Potency was 0.935 µM (active) in assay [8], 1.32 µM (active) in assay [9] and 11.2 µM (active) in [10].

On to `CNC(=O)c1ccc(Nc2ncc(C(F)(F)F)c(NCc3nccnc3N(C)S(C)(=O)=O)n2)cc1`, for which the Potency is 291 nM (active) and 525 nM (active) in assay [1]; 1.48 µM (active) in assay [7]; 1.05 µM (active) in assay [8]; 0.933 µM (active) in [9]; 7.94 µM (active) in [11]. Moreover, the Potency entry in assay [2], in assay [3], in assay [5] and in assay [6] was “inactive” in each case.

As to `COc1cc([C@@H]2c3cc4c(cc3[C@H](O)[C@H]3COC(=O)[C@@H]23)OCO4)cc(OC)c1OC`, the Potency in assay [1] was 0.372 µM (active); in assay [2], 0.418 µM (active); in [3], 0.526 µM (active); in [12] it was 0.332 µM (active); in assay [5] it was 0.469 µM (active); in [6], 0.372 µM (active). Besides, the Potency in assay [7] is 0.296 µM (active); in [8] it was 0.296 µM (active); in assay [9], 0.264 µM (active); in assay [10], 0.631 µM (active); in assay [11], 0.501 µM (active).

As to `Cc1ccc(C(C)(O)c2nc3ccccc3s2)c(C)c1` (configuration not stated), the Potency was 16.6 µM (active) in assay [1]; 13.2 µM (active) in assay [2]; 10.5 µM (active) in assay [12]; 18.7 µM (active) in assay [5]; 14.8 µM (active) in [6].

With `c1ccc2c(Cc3c[nH]c4ccccc34)c[nH]c2c1`, the Potency in [1], in [4] and in assay [9] was 20.9 µM (active) in each case. Moreover, in [2], the Potency entry is “inactive”.

Take `CCCCC(F)(F)[C@@]1(O)CC[C@H]2[C@H](CC(=O)[C@@H]2CCCCCCC(=O)O)O1`: in assay [1], the Potency was 0.0295 µM (active). The Potency entry in assay [2], in assay [3], in assay [12], in assay [5], in assay [6] and in assay [7] was “inactive” each time. The Potency entry in assay [8], in assay [9] and in [11] was “inactive” in each case.

With `Cc1cc2c(cc1C1(c3ccc(C(=O)O)cn3)CC1)C(C)(C)CCC2(C)C`, the Potency in [1] was 0.468 µM (active); in assay [9] it was 0.0662 µM (active). Further, the Potency entry in [2], in [3], in assay [12], in assay [5], in [6] and in assay [7] was “inactive” throughout. Also, the Potency entry in assay [8] and in [11] was “inactive” throughout. The activity (max response) in [10] was 9.77% (inactive).

Turning to `CC(=O)Oc1ccccc1C(=O)Nc1ncc([N+](=O)[O-])s1`, in assay [1], the Potency is 11.9 µM (active) and 20.9 µM (active). The Potency entry in assay [2], in [3], in assay [6], in assay [8] and in assay [9] was “inactive” each time. Also, the activity (max response) in assay [10] was 7.32% (inactive) and 2.04% (inactive).

On to `CCS(=O)(=O)N1CC(CC#N)(n2cc(-c3ncnc4[nH]ccc34)cn2)C1`, for which, in assay [1], the Potency was 16.4 µM (active) and 10.5 µM (active). Further, the Potency entry in [2], in assay [12], in assay [5] and in assay [6] was “inactive” throughout.

`Oc1cccc(-c2nc(N3CCOCC3)c3oc4ncccc4c3n2)c1`: the Potency in assay [1] is 0.525 µM (active); in assay [7], 15.2 µM (active); in assay [8] it was 1.91 µM (active); in [9] it was 7.62 µM (active). In addition, the Potency result in assay [2], in assay [3], in [5] and in assay [6] was “inactive” in each case.

For the compound `O=C1NC(=O)C(c2ccccc2[N+](=O)[O-])=C1Nc1ccc(O)c(Cl)c1`, the Potency in assay [1] is 16.6 µM (active); in [2], 18.7 µM (active); in assay [3] it was 18.7 µM (active); in [5] it was 14.8 µM (active); in assay [7] it was 16.6 µM (active). For the same compound, the activity (max response) in [10] is -17.3% (inactive). In addition, the Potency result in assay [11] was “inactive”.

Consider `Cc1cccc(C)c1OCC(=O)N[C@@H](Cc1ccccc1)[C@@H](O)C[C@H](Cc1ccccc1)NC(=O)[C@H](C(C)C)N1CCCNC1=O`, for which the Potency in [1] was 23.7 µM (active); in assay [11], 16.4 µM (active). The Potency entry in assay [2] and in assay [3] was “inactive” in each case.

`CCCS(=O)c1ccc2nc(NC(=O)OC)[nH]c2c1` (configuration not stated): the Potency in assay [1] was 23.7 µM (active) and 23.5 µM (active); in assay [2], 20.9 µM (active); in assay [4], 20.9 µM (active); in [9] it was 9.35 µM (active); in assay [10], 25.1 µM (active).

For `CCC(C)N(C)C(=O)c1cc2ccccc2c(-c2ccccc2Cl)n1` (configuration not stated), the Potency in assay [1] is 18.6 µM (active). For the same compound, the Potency entry in assay [2], in assay [4], in assay [12], in assay [5], in assay [6] and in assay [7] was “inactive” throughout. The Potency result in [8] is “inactive”. Further, the activity (max response) in assay [10] is -6.79% (inactive).

The record behind these values is PubChem BioAssay (NCATS).
